Source: PubChem BioAssay (EPA / NIEHS)
Where a structure was tested more than once in an assay, its records may differ in their call. Calls of active or inactive are those of the source. Rule for the calls: active = hit-call score of the fitted dose curve at least 0.9, where 1 is the maximum; inactive = score below 0.9.

Key:
[1] = ATG_ISRE_CIS: Attagene CIS-FACTORIAL HepG2 Assay for human Interferon Regulatory Factor 1 (IRF1) binding to an Interferon-Stimulated Response Element (ISRE) (AID 2282948); details: HepG2 ISRE cis-reporter (Attagene), mRNA transcription readout; actives raise or lower the signal
In short: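 Transfected HepG2 (multiple reporter transcription units, cis elements) dosed 24 h. RNA → oligo(dT) RT → PCR → 6-FAM primer extension → HpaI → CE. DMSO = negative control/baseline.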

[2] = ATG_M_32_CIS: Attagene CIS-FACTORIAL HepG2 Assay for M32 Transcription Factor (Internal Marker) (AID 2282949); details: HepG2 Attagene cis-factorial M32 reporter, mRNA; actives raise or lower the signal;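 note: background control marker of the multiplexed CIS panel rather than a real target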
In short: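 HepG2 cells transiently transfected with multiplexed cis-regulated reporter units, dosed 24 h. Reporter mRNA quantified by RT-PCR, 6-FAM labelling, HpaI digestion and capillary electrophoresis; bidirectional fit vs DMSO.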

[3] = ATG_M_06_CIS: Attagene CIS-FACTORIAL HepG2 Assay for M06 Transcription Factor (Internal Marker) (AID 2282950); details: HepG2 Attagene CIS-FACTORIAL M06 internal marker reporter; actives raise or lower the signal
In short: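 HepG2 liver cells, 24 h exposure. Reporter transcripts from transfected cis-element constructs quantified by RT-PCR/capillary electrophoresis fluorescence. Bidirectional curve fit against DMSO.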

[4] = biological target: Hepatocyte nuclear factor 6 (Homo sapiens) (UniProt Q9UBC0); assay: ATG_HNF6_CIS: Attagene CIS-FACTORIAL HepG2 Assay for human Hepatocyte Nuclear Factor 6 (HNF6) (AID 2282952); details: HepG2 Attagene cis-factorial HNF6 reporter transcription; actives raise or lower the signal
In short: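 HepG2 cells transiently transfected with cis-element-driven multiple reporter transcription units, dosed 24 h; reporter mRNA quantified by RT-PCR, FAM primer extension, HpaI digestion and capillary electrophoresis; bidirectional fit versus DMSO baseline.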

[5] = biological target: Heat shock factor protein 1 (Homo sapiens) (UniProt Q00613); assay: ATG_HSE_CIS: Attagene CIS-FACTORIAL HepG2 Assay for human Heat Shock Transcription Factor 1 (HSE) (AID 2282953); details: HepG2 HSE cis-reporter, Attagene RNA transcription; actives raise or lower the signal
In short: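 Endogenous transcription factor activity captured via cis-promoter reporter units transfected into HepG2; treatment lasted 24 h. Fluorescence intensity of reporter fragments analysed with bidirectional curve fitting, DMSO baseline.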

[6] = ATG_MRE_CIS: Attagene CIS-FACTORIAL HepG2 Assay for human Metal Responsive Element (MRE) (AID 2282954); details: HepG2 MRE cis-reporter transcription, Attagene multiplex; actives raise or lower the signal
In short: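 Step one: transfect HepG2 with cis-regulated reporter units. Step two: dose 24 h. Step three: isolate RNA, RT-PCR, 6-FAM label, HpaI digest, capillary electrophoresis. Fit bidirectionally to DMSO.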

[7] = ATG_PBREM_CIS: Attagene CIS-FACTORIAL HepG2 Assay for human Phenobarbital-responsive Enhancer Module (PBREM) (AID 2282955); details: HepG2 PBREM cis-reporter, Attagene multiplexed transcription; actives raise or lower the signal
In short: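 Cells were transfected with cis-element reporter units and treated for 24 h, after which RNA was extracted and reporter transcripts measured by RT-PCR and capillary electrophoresis.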

[8] = biological target: Paired box protein Pax-6 (Homo sapiens) (UniProt P26367); assay: ATG_Pax6_CIS: Attagene CIS-FACTORIAL HepG2 Assay for human Paired Box 6 (PAX6) (AID 2282956); details: HepG2 CIS-FACTORIAL PAX6 reporter transcription, RNA readout; actives raise or lower the signal
In short: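 Transient MRTU transfection of HepG2 → compound exposure 24 h → TriZol RNA, oligo(dT) RT → PCR, 6-FAM primer extension, HpaI cut → capillary electrophoresis; activity fitted both directions against DMSO.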

[9] = ATG_PXRE_CIS: Attagene CIS-FACTORIAL HepG2 Assay for human Pregnane X Receptor Element (PXRE) (AID 2282957); details: HepG2 Attagene CIS-FACTORIAL PXRE reporter, mRNA; actives raise or lower the signal
In short: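 HepG2 cells transiently transfected with cis-regulated multiple reporter transcription units; endogenous factor activity measured as reporter mRNA 24 h after dosing. RT-PCR, fluorescent primer extension, HpaI digestion, capillary electrophoresis; bidirectional fit versus DMSO baseline.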

[10] = ATG_RORE_CIS: Attagene CIS-FACTORIAL HepG2 Assay for human RAR-related Orphan Receptor Element (RORE) (AID 2282959); details: HepG2 Attagene cis-factorial RORE reporter, mRNA; actives raise or lower the signal
In short: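 Endogenous factor activity at a cis response element is read as reporter transcript levels in HepG2 cells, 24 h post-dose. Transcripts are quantified by RT-PCR with capillary electrophoresis, and data fitted in both directions against DMSO.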

[11] = biological target: Transcription factor Sp1 (Homo sapiens) (UniProt P08047); assay: ATG_Sp1_CIS: Attagene CIS-FACTORIAL HepG2 Assay for human Specificity Protein 1 (Sp1) (AID 2282961); details: HepG2 Sp1 cis-reporter transcription, actives raise or lower the signal
In short: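 Cells: HepG2, transiently transfected with cis-regulated multiplexed reporters. Exposure: 24 h. Detection: reporter transcripts amplified, fluorescently labeled, restriction-digested and sized by capillary electrophoresis. Analysis: bidirectional fit relative to DMSO.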

[12] = ATG_SREBP_CIS: Attagene CIS-FACTORIAL HepG2 Assay for human Sterol Regulatory Element Binding (SREBP) (AID 2282962); details: HepG2 Attagene cis-factorial SREBP reporter, mRNA; actives raise or lower the signal
In short: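 Transfected HepG2 (cis-regulated reporter library, endogenous TFs) → compound 24 h → total RNA → oligo(dT) RT → reporter-specific PCR → FAM primer extension, HpaI cut → CE fluorescence. Fit bidirectional vs DMSO.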

[13] = ATG_TA_CIS: Attagene CIS-FACTORIAL HepG2 Assay for human TA Basal Promoter (AID 2282964); details: HepG2 Attagene CIS-factorial TA basal promoter reporter; actives raise or lower the signal
In short: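 Fluorescence from labelled RT-PCR reporter fragments, separated by capillary electrophoresis, gives the signal. Cells: HepG2 transiently carrying multiple reporter units, 24 h chemical dosing. Gain or loss relative to DMSO.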

[14] = ATG_TCF_b_cat_CIS: Attagene CIS-FACTORIAL HepG2 Assay for human T-Cell-Factor with beta-catenin (TCF/b-cat) (AID 2282965); details: HepG2 TCF/beta-catenin cis-reporter transcription, actives raise or lower the signal
In short: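 Using capillary electrophoresis as the read-out, labelled reporter cDNA fragments from transiently transfected HepG2 were sized and quantified. Exposure lasted 24 hours; activity in either direction was referenced to DMSO.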

[15] = biological target: Hypoxia-inducible factor 1-alpha (Homo sapiens) (UniProt Q16665); assay: ATG_HIF1a_CIS: Attagene CIS-FACTORIAL HepG2 Assay for human Hypoxia Inducible Factor 1 (HIF1A) (AID 2282951); details: HepG2 Attagene cis-factorial HIF1a reporter transcription; actives raise or lower the signal
In short: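 Fluorescence intensity of capillary-separated, 6-FAM-labelled reporter amplicons gives mRNA induction in HepG2 cells carrying transfected cis-promoter reporter units; cells exposed 24 h, responses fitted up or down from DMSO.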

[16] = ATG_Sox_CIS: Attagene CIS-FACTORIAL HepG2 Assay for human SRY-box transcription factor (SOX) (AID 2282960); details: HepG2 Attagene cis-factorial SOX reporter, mRNA; actives raise or lower the signal
In short: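 Measures mRNA induction of a SOX1-associated reporter in HepG2 after 24 h dosing. Fluorescently labelled RT-PCR fragments are separated by capillary electrophoresis, and gain or loss relative to DMSO control is fitted.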

[17] = ATG_PPRE_CIS: Attagene CIS-FACTORIAL HepG2 Assay for human Peroxisome Proliferator-activated Response Element (PPRE) (AID 2282958); details: HepG2 PPRE cis-element reporter, Attagene transcription factor profiling; actives raise or lower the signal
In short: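 In this cell-based multiplex, a PPRE cis element drives a reporter sequence in transiently transfected HepG2 cells. Following 24 h treatment, labeled cDNA amplicons are sized and quantified by capillary electrophoresis, with DMSO defining baseline.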

[18] = biological target: Signal transducer and activator of transcription 3 (Homo sapiens) (UniProt P40763); assay: ATG_STAT3_CIS: Attagene CIS-FACTORIAL HepG2 Assay for human Signal Transducer and Activator of Transcription 3 (STAT3) (AID 2282963); details: HepG2, Attagene cis-factorial STAT3 reporter transcription; actives raise or lower the signal
In short: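 Transcript-level reporter assay. HepG2 transient MRTU transfection, 24 h exposure, fluorescence detection after RT-PCR and CE; DMSO baseline.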

[19] = ATG_GRE_CIS: Attagene CIS-FACTORIAL HepG2 Assay for human Glucocorticoid Response Elements (GRE) (AID 2282947); details: HepG2 GRE cis-reporter, Attagene multiplex mRNA; actives raise or lower the signal
In short: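 Following 24 h chemical exposure of transiently transfected HepG2 cells, total RNA was reverse-transcribed and reporter cDNA amplified, fluorescently labelled and sized by capillary electrophoresis. Signal gain or loss was fitted relative to DMSO vehicle.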

Measured: AC50

Sequence of Signal transducer and activator of transcription 3 (Homo sapiens) (P40763 whole entry, looked up): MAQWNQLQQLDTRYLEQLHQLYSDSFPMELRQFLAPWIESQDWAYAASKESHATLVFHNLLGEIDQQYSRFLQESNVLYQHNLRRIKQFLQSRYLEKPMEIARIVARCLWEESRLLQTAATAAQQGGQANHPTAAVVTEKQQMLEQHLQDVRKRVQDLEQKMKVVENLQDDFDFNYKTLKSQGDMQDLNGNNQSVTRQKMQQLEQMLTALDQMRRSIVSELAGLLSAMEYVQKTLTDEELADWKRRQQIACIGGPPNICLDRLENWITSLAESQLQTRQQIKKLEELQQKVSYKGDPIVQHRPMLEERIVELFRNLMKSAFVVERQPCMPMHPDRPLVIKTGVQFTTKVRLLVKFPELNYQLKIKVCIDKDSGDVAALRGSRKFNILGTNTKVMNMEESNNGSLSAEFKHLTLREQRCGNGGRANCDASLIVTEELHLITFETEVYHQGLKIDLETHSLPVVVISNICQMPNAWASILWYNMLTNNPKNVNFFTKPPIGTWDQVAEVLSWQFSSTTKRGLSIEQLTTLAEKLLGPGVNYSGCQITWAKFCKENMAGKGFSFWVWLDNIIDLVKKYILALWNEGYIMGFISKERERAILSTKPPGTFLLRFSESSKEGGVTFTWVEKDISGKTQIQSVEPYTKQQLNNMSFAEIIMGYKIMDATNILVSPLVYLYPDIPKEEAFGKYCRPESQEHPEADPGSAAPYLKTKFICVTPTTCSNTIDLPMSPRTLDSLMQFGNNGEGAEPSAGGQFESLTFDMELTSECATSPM
Sequence of Heat shock factor protein 1 (Homo sapiens) (Q00613 whole entry, looked up, the tested form may be a part): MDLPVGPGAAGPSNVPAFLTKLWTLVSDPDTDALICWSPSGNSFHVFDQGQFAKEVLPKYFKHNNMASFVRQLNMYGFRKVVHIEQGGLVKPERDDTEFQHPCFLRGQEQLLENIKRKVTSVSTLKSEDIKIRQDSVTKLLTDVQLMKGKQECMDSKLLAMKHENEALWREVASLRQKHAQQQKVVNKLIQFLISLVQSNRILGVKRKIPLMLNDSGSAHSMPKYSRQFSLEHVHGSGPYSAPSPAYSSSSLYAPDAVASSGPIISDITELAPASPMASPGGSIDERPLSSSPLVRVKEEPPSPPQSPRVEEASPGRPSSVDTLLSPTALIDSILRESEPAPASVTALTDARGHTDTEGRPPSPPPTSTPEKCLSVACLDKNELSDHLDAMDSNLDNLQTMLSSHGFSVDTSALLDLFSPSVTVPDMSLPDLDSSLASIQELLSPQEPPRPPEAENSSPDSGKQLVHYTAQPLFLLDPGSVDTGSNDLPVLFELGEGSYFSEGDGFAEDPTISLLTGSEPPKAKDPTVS
Sequence of Hepatocyte nuclear factor 6 (Homo sapiens) (Q9UBC0 whole entry, looked up): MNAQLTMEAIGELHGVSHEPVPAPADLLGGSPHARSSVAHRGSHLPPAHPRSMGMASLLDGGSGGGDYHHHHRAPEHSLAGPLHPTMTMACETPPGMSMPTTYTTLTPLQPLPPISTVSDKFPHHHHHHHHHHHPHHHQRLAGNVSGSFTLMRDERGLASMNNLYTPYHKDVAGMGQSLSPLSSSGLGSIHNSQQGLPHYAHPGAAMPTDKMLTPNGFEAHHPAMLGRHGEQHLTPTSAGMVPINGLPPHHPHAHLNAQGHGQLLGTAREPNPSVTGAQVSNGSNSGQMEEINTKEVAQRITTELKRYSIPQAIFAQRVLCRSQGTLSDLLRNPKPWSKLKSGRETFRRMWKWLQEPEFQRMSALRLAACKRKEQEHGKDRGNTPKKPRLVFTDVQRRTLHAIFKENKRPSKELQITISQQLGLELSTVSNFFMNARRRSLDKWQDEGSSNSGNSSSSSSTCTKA
Sequence of Paired box protein Pax-6 (Homo sapiens) (P26367 whole entry, looked up): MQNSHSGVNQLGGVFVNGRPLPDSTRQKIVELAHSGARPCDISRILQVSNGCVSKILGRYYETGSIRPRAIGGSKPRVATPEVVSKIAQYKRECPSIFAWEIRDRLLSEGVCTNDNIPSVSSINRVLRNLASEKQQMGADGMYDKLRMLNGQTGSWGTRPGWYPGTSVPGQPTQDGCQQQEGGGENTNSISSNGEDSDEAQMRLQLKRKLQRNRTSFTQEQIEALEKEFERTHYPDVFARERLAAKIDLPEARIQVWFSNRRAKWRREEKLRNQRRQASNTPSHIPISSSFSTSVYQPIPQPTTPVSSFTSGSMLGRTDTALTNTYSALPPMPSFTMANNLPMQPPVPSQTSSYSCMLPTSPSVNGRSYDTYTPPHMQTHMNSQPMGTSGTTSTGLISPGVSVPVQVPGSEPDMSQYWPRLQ
Sequence of Hypoxia-inducible factor 1-alpha (Homo sapiens) (Q16665 whole entry, looked up): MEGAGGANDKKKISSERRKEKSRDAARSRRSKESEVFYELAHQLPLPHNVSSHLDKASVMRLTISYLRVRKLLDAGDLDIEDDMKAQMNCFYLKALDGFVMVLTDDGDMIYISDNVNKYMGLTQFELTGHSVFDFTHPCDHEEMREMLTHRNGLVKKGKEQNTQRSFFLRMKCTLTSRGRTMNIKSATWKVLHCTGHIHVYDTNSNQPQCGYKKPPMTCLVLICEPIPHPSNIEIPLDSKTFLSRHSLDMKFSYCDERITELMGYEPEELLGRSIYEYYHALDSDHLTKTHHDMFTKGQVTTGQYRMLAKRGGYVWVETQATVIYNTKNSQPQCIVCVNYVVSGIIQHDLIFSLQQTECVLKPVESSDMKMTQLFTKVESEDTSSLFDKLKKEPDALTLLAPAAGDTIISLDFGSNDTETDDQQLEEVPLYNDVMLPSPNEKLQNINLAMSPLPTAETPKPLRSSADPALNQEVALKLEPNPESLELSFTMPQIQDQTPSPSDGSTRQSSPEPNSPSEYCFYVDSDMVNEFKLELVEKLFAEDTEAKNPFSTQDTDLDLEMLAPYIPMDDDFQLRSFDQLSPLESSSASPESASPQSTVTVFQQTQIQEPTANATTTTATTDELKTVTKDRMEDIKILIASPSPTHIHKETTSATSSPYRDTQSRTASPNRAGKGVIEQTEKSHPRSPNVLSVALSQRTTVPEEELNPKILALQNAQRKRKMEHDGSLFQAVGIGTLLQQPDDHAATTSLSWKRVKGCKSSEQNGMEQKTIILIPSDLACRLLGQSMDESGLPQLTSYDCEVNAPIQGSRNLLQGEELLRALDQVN
Sequence of Transcription factor Sp1 (Homo sapiens) (P08047 whole entry, looked up): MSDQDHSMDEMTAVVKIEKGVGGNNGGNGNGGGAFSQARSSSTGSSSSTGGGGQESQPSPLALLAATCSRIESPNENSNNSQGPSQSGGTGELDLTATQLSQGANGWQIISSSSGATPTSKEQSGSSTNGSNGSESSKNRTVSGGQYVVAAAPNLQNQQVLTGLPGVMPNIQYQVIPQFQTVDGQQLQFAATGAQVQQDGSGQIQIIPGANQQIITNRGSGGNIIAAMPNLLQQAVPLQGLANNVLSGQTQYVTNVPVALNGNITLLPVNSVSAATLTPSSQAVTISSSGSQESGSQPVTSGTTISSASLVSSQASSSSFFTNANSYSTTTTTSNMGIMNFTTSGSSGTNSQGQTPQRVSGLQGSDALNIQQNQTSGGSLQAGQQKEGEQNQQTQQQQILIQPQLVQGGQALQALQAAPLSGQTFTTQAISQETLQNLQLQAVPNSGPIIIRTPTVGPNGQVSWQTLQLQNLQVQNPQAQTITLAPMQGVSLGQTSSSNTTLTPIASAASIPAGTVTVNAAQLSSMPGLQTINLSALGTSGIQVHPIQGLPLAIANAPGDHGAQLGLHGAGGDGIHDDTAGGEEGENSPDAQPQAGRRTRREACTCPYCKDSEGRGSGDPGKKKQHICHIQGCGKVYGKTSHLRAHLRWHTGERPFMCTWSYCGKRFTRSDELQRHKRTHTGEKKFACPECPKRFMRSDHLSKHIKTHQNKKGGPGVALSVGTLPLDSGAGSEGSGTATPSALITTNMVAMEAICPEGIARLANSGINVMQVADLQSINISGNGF

O=C1OC(c2ccc(O)cc2)(c2ccc(O)cc2)c2ccccc21
active: [1] 70.1 µM | [4] 133 µM | [5] 146 µM | [6] 45.1 µM | [7] 4.42 µM | [8] 36.6 µM | [10] 26.7 µM | [11] 41.2 µM | [12] 27.6 µM | [13] 27.7 µM | [14] 27.5 µM
inactive: [2] | [3] | [9]

Cc1occc(=O)c1O
not listed: [6] | [17] | [18] | [19]
inactive: all other assays above

C/C=C/C=C/C(=O)O
inactive: [1] | [2] | [3] | [15] | [4] | [5] | [6] | [7] | [8] | [9] | [17] | [10] | [16] | [11] | [12] | [18] | [13] | [14]
active: [9] 36.7 µM

CCCC[C@H]1CN(CC2CCOCC2)C(=O)OC12CCN(C1(C)CCN(C(=O)c3c(C)ncnc3C)CC1)CC2
not listed: [5] | [16] | [18] | [19]
inactive: all other assays above

N[C@@H](Cc1c[nH]c2ccccc12)C(=O)O
active: [15] 27.3 µM
not listed: [6] | [7] | [16] | [18]
inactive: all other assays above

CC(C)NCC(O)c1ccc(O)c(O)c1 (stereo unspecified)
active: [9] 52.4 µM
not listed: [5] | [6] | [7] | [11] | [15] | [16] | [18]
inactive: all other assays above

CCCCCCCCCCCCCCOS(=O)(=O)O
not listed: [6] | [10] | [16]
inactive: all other assays above
